Screening data as filed in PubChem BioAssay.
HCV inhibitor = HCV inhibition; Potency, µM (top dose mostly 41.8 µM), actives largely listed as inhibitors; 340,000 tested, 3.4% active; Huh7.5.1 HCVcc-Cre infection, luciferase reporter, 44 h
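After 44 h co-culture of compound, cells and HCVcc-Cre (~0.5 moi), substrate is added for 15 min at room temperature and luciferase measured over 15 sec. Cells were seeded at 1,000/well and pre-cultured 4 h.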
RE007 growth inh = less growth of the S. pombe RE007 Vpr strain | S. pombe RE007 Vpr strain, BacTiter-Glo ATP luminescence, 24 h | AID 651644 | 360,000 tested, 0.21% active | Potency, µM (series often up to 92.2 µM), usual class: inhibitors; active = well fitted falling curve with a large enough effect; inconclusive = small, poorly fitted or top-dose-only effect; inactive = no such curve, though single readings can be large or run the other way; also: nearly all actives have a fitted effect of over 50% in size
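Fission yeast strain RE007, carrying one chromosomally integrated HIV-1 vpr copy, was seeded at OD 0.01 in PMG+AL medium with 23 nL pinned compound. After 24 h at 30 °C and 99% humidity, viability was read by BacTiter-Glo luminescence.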
Sm TGR block = blocks Schistosoma mansoni thioredoxin glutathione reductase; 360,000 tested, 3% active; purified TGR, DTNB reduction, TNB absorbance 405 nm; Q962Y6; Potency, µM (doses to about 114 µM), most hits filed as inhibitors; also: nearly all actives have a fitted effect of over 60% in size
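First, TGR (20 nM dispensed) and NADPH were mixed with compound. Second, a 15 min room-temperature incubation followed. Third, further NADPH and then DTNB were added to start the reaction. Finally, TNB absorbance was monitored kinetically.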
FMDV antiviral = foot and mouth disease virus antiviral activity | FMDV antiviral cell-based qHTS | Potency, µM (top dose mostly 57.9 µM), most hits filed as inhibitors | 410,000 tested, 1.2% active; calls by dose curve; tested in HEK293T cells; also: read-out not given here; nearly all actives have a fitted effect of over 45% in size
LASV entry inh = inhibitors of Lassa virus binding or cell entry. Lassa virus pseudotype entry inhibition, cell reporter. Potency, µM (doses to about 37.9 µM), most hits filed as inhibitors. 300,000 tested, 1.2% active; calls by dose curve; tested in HEK293 cells; also: nearly all actives have a fitted effect of over 50% in size
MARV entry inh = Marburg virus entry inhibition; Marburg virus pseudotyped entry inhibition, cell reporter; 300,000 tested, 1.8% active; Potency, µM (doses to about 37.8 µM), most hits filed as inhibitors; calls by dose curve; tested in HEK293 cells
Numbers stand for hits; i = inactive; ? = inconclusive; nt = no result given. Only some compounds are listed: those with a hit (about 7.2% of all), similar ones and a draw of the others. Unless noted, calls follow the shape of the dose curve; as a rule, active = well fitted curve in the direction sought with a large enough effect; inconclusive = small, poorly fitted or top-dose-only effect, or another doubt; inactive = no such curve, though single readings can be large; an effect the other way counts as inactive or inconclusive.

SMILES	HCV inhibitor	RE007 growth inh	Sm TGR block	FMDV antiviral	LASV entry inh	MARV entry inh
CN1CCN(CCNC(=O)c2ccc3nc(-c4ccc(F)cc4)c(-c4ccc(F)cc4)nc3c2)CC1	2.2µM	i	i	i	i	?
Cn1ncc2c(O/N=C(\N)c3ccc(C(F)(F)F)cc3)ncnc21	?	i	i	22µM	nt	nt
CC(=O)Nc1nc(-c2ccccc2)nc(-c2ccccc2OC(C)=O)n1	2.82µM	i	i	nt	?	i
Cc1nn(C)c2c1c(-c1ccccc1)cc(=O)n2Cc1ccc(F)cc1Cl	nt	nt	i	i	i	nt
COc1cccc(/C=C2\Sc3ccc(C(=O)NCc4cccnc4)cc3N(C)C2=O)c1	?	i	i	?	i	?
COc1ccccc1C(=O)NC(=S)Nc1cccnc1Cl	11.2µM	i	i	i	?	?
C=CCc1ccc(OCCOCCOc2ccc(C)cc2[N+](=O)[O-])c(OC)c1	11.2µM	i	i	?	i	?
O=C(CN1C(=O)c2ccccc2C1=O)NCC1Cc2cccc(-c3ncccn3)c2O1 (centres undefined)	nt	nt	nt	i	nt	nt
CC1(C)c2ccccc2N2CC(=O)NC21/C=C/c1ccco1 (centres undefined)	i	i	7.94µM	i	?	i
COCCn1c(-c2cc(OC)c(OC)c(OC)c2)nc2oc3ccccc3c(=O)c2c1=O	?	i	i	i	5.8µM	?
COC(=O)c1ccc2c(c1)C(C)(C)C(/C=C/c1ccccc1O)=[N+]2C	7.94µM	?	50.1µM	7.94µM	?	?
O=C(Cn1c(-c2cccs2)cc2cc(Cl)ccc21)N1CCCCC1	nt	nt	i	i	i	nt
Cc1ccc2nc(N3CCN(c4ccccc4)CC3)c3nnnn3c2c1	nt	nt	i	i	i	nt
O=C(C=Cc1ccccc1O)c1ccccc1O	?	35.5µM	nt	?	i	?
CCOC(=O)c1ccc(NC(=O)N2CC3CCCN3c3ccccc32)cc1 (centres undefined)	nt	nt	i	?	i	nt
COC1CCCN(Cc2cn(C)nc2-c2ccc(Oc3ccccc3)cc2)C1 (centres undefined)	i	i	i	i	i	?
CCn1c(=O)cc(SCC(=O)N2CCC(C)CC2)c2ccccc21	?	i	i	i	i	?
CCCc1nc2oc3cc(OC)ccc3c(=O)c2c(=O)n1Cc1ccco1	i	i	40µM	i	i	i
O=C(CCCCCn1c(=O)[nH]c2ccccc2c1=O)N1CCN(Cc2ccc3c(c2)OCO3)CC1	?	i	i	?	16.4µM	?
CCOc1ccccc1CNC(=O)CCCN1C(=O)c2cccnc2Oc2ccc(Cl)cc21	nt	nt	i	i	i	nt
CC(=O)c1cccc(Oc2cc(NN3CCCCC3)c([N+](=O)[O-])cc2[N+](=O)[O-])c1	8.9µM	i	i	i	nt	nt
Cc1ccnc(SCC(=O)Nc2sc3c(c2C#N)CCCC3)n1	7.94µM	i	i	?	i	i
COc1nc(-c2ccccc2)ccc1-c1noc(-c2ccccc2Br)n1	nt	nt	i	i	i	i
N#Cc1c(NC(=O)CSC2=NCCS2)sc2c1CCCC2	?	i	i	i	i	i
CCOc1ccc(N2C(=O)C(Cl)=C(N3CCOCC3)C2=O)cc1	i	i	22µM	i	i	i
SMILES	HCV inhibitor	RE007 growth inh	Sm TGR block	FMDV antiviral	LASV entry inh	MARV entry inh
COc1cccc(NC(=O)CSc2ccc(-c3ccco3)nn2)c1	?	i	40µM	i	i	i
C=CCN(CC=C)C(=O)c1ccc2nc(Cc3ccc(OC)c(OC)c3)oc2c1	11µM	i	i	i	?	?
C=CCN(c1ccccc1OC)S(=O)(=O)c1cccc(C(=O)OCC(=O)c2c[nH]c3ccccc23)c1	?	i	i	?	9.2µM	?
Cc1cccc(N2CCN(C(=O)CN3CCOc4ccccc43)CC2C)c1 (centres undefined)	i	i	i	?	nt	nt
Cc1nc(S/C(C(=O)O)=C2/C(=O)Nc3ccccc32)n[nH]1	i	i	i	2.5µM	nt	nt
COc1ccc(-n2nc3c(N4CCC(C(=O)N5CCCCCC5)CC4)nnc(C)c3c2C)cc1	11µM	i	i	?	nt	nt
COC(=O)CC1=C(C(=O)OC)[C@H](c2cccc(OCC(N)=O)c2)C(C#N)=C(N)O1	nt	nt	nt	nt	nt	i
CCN1C(=O)[C@H]2[C@@H](c3ccc(-c4ccc(OC)cc4)c(OC)c3)N[C@@](Cc3ccccc3)(C(=O)OC)[C@H]2C1=O	?	i	nt	i	nt	nt
O=C(Nc1cc(Oc2ccc(Cl)cc2)cc([N+](=O)[O-])c1)c1ccco1	10µM	i	i	i	i	?
CCN(c1ccc(C)cc1C)S(=O)(=O)c1nnc(NC(=O)c2ccc(F)cc2)s1	nt	nt	i	?	i	nt
CCCC(=O)NC(Oc1ccc(C(C)=O)cc1)C(Cl)(Cl)Cl (centres undefined)	i	i	28µM	i	?	i
CC(=O)c1cccc(N=c2scc(-c3ccc(S(=O)(=O)N4CCOCC4)cc3)n2CCO)c1	1µM	i	i	20µM	?	?
CCn1c(SCC(=O)N2CCC(C)CC2)nnc1-c1ccccc1O	nt	nt	i	i	i	nt
COc1ccc2c(=O)c3c(=O)n(Cc4ccco4)c(-c4ccccc4)nc3oc2c1	?	i	32µM	i	i	i
CCS(=O)(=O)N1Cc2cc(C(=O)NCC3CC3)nc(-c3cccc(-c4cccnc4)c3)c2[C@@H]1CCO	nt	i	nt	i	nt	nt
CCc1ccc(Nc2nc3ccccc3c3nnc(C)n23)cc1	nt	nt	i	i	i	nt
CCN(CC)CCn1c2ccccc2c2cnc(N=CN(C)C)c(C#N)c21	?	i	i	i	?	?
COc1ccc(CN(C)C(C)C(=O)Nc2ccc([N+](=O)[O-])cc2Cl)cc1OC (centres undefined)	?	nt	i	?	?	?
C=CCc1ccc(OC(=O)NC2CCCCC2)c(OC)c1	i	i	22.4µM	i	i	?
Cc1ccc(SCc2nc(-c3ccc(C(=O)NCC(C)c4ccccc4)cc3)oc2C)cc1 (centres undefined)	nt	nt	i	?	?	nt
O=C(CCN1C(=O)/C(=C/c2ccco2)SC1=S)Nc1ccc(O)cc1C(=O)O	i	i	?	i	?	i
Cc1cnc(C)c(-c2ccc3c(c2)CC(CNC(=O)Cc2c(C)[nH]c4ccccc24)O3)n1 (centres undefined)	nt	nt	nt	i	nt	nt
O=C1CC(Nc2ccc(N3CCOCC3)cc2)C(=O)N1C1CCCCC1 (centres undefined)	i	i	39.8µM	i	i	i
COc1cc(OC)c(N(C)S(=O)(=O)c2cccc(C(=O)OCC(=O)c3c[nH]c4ccccc34)c2)cc1Cl	?	i	i	8.9µM	?	?
COc1ccc(Cc2nc3ccc(C(=O)NC(C)C)cc3o2)cc1	i	i	nt	i	nt	nt
CC(C)c1ccc(/C=N/NC(=O)c2nnn(-c3nonc3N)c2CSC2=NCCS2)cc1	11.2µM	i	i	?	?	i
CCn1nc(C)cc1-c1nnc(Sc2ncc([N+](=O)[O-])s2)n1C	3.5µM	35µM	0.28µM	28µM	nt	nt
